The record followed here is PubChem BioAssay (NCATS).

Results filed as inconclusive are left out. The source made the active and inactive calls. Unless noted, calls follow the shape of the dose curve; as a rule, active = well fitted curve in the direction sought with a large enough effect; inconclusive = small, poorly fitted or top-dose-only effect, or another doubt; inactive = no such curve, though single readings can be large; an effect the other way counts as inactive or inconclusive.

One assay concerns NIH3T3. Description: Cytotoxic Profiling of Annotated Libraries Using Quantitative High-Throughput Screening (AID 1296008). Also: % is scaled to controls: 0 for no effect and ±100 for the full control effect; nearly all actives have a fitted effect of over 60% in size. Particulars: Five cell lines viability, CellTiter-Glo ATP luminescence, 48-72 h; max response: stronger effect = lower value. The method in brief: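 Cells exposed to compounds for 48 or 72 hr at 37 degrees Celsius. Viability read as ATP-coupled luminescence with CellTiter-Glo after 10 min at room temperature.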
(In ATP-based viability assays light output follows the ATP content of the culture.)

For the next assay, the system named is CAOV3. Nature of the assay: Primary qHTS to identify gynecologic anti-cancer compounds using libraries of approved drugs and bioactive compounds (AID 1345084). Also: % is scaled to controls: 0 for no effect and ±100 for the full control effect; nearly all actives have a fitted effect of over 55% in size. Particulars: Gynecologic cancer cell panel viability, ATPlite luminescence, 48 h; series mostly up to 57.5 µM. The method in brief: (§1)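 Cell viability after 48 h drug treatment, ATPlite luminescence readout; five doses.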
Background: Quantitative high-throughput screening tests each substance at several concentrations.

In a further assay the test system is SKOV3. The assay is described as above. Particulars: Gynecologic cancer cell panel viability, ATPlite luminescence, 48 h; series mostly up to 57.5 µM. The method in brief:
as §1

For assay [1], the system named is Zika virus NS2B-NS3 protease (unlinked complex). Description: Primary screen GU Rhodamine qHTS for Zika virus inhibitors: Unlinked NS2B-NS3 protease assay (AID 1347159). Also: % is scaled to controls: 0 for no effect and ±100 for the full control effect; nearly all actives have a fitted effect of over 60% in size. In short, it runs like this: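 Percent inhibition came from the 15-min rise in Rhodamine110 fluorescence (1.5 microM substrate, ~15% conversion), normalized to no-inhibitor and no-enzyme wells and Hill-fitted. Unlinked protease, 25 nM, pH 8.0 Tris buffer; compounds up to 114 microM, 15-min preincubation.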

Assay [2] can be described thus: P-glycoprotein substrates identified in KB-8-5-11 adenocarcinoma cell line, qHTS therapeutic library screen (AID 1346987). Also: nearly all actives have a fitted effect of over 65% in size. Also: potency is read from the fitted curve at half-maximal effect. In short, it runs like this:
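Luminescence from CellTiter-Glo, read 5 min after addition, quantified survival of KB-8-5-11 (P-gp-overexpressing) cells exposed to compounds for 72 h. AC50 was derived from concentration-response curves.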

For assay [3], the target named is Cytochrome P450 2C9 (Homo sapiens) (UniProt P11712). Nature of the assay: Cytochrome P450 family 2 subfamily C member 9 (CYP2C9) small molecule antagonists: luciferase biochemical (cell-free) qHTS assay (AID 1645842; active = well fitted curve in the direction sought with a large enough effect in the repeat runs; an effect the other way counts as inactive or inconclusive; also: nearly all actives have a fitted effect of over 55% in size; also: potency is read from the fitted curve at half-maximal effect; as to activity change, negative = inhibition: % is scaled to controls: 0 for no effect and ±100 for the full control effect). The method in brief:
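P450-Glo CYP2C9 system: proluciferin substrate with enzyme in mix containing 0.4% BSA, 10 min at room temperature, then NADPH regeneration solution added and incubated 1 h at 37C. Detection reagent stopped reaction; luminescence read after 20 min as RLU.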

A short description of assay [4]: qHTS to identify inhibitors of the type 1 interferon - major histocompatibility complex class I in skeletal muscle: primary screen against the NCATS Mechanism Interrogation Plate v5.0 (MIPE) Libary (AID 1347411).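 Also: plate controls were vehicle for no effect and reference inhibitor for full effect; nearly all actives have a fitted effect of over 65% in size.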 In short, it runs like this:
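Seed engineered human myoblasts (HLA-B HiBit) in medium without dexamethasone containing 4 ng/ml IFN-beta; after 1 hr add compound titrations (top 46 uM final). Incubate 24 hrs at 37 C, lyse 10 min with HiBiT reagent, read luminescence.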

For assay [5], the target named is Catechol O-methyltransferase (Homo sapiens) (UniProt P21964). Nature of the assay: Confirmatory Screen for Target Class Profiling of Small Molecule Inhibitors of Methyltransferases (AID 1745852). As to activity change, negative = inhibition: % is scaled to controls: 0 for no effect and ±100 for the full control effect. The conditions noted are these: MTase-Glo luminescence, SAH detection, recombinant enzyme; measured here: COMT max response; stronger effect = lower value.
Assay [6] concerns the target Guanidinoacetate N-methyltransferase (Homo sapiens) (UniProt Q14353). The assay is described as above. The conditions noted are these: activity change, negative = inhibition: at 57.3 µM (top of the series) unless noted.
The target of assay [7] is Nicotinamide N-methyltransferase (Homo sapiens) (UniProt P40261). The description is as above. Particulars: MTase-Glo luminescence, SAH detection, recombinant enzyme; measured here: NNMT max response; stronger effect = lower value.
Assay [8] has as its target Phenylethanolamine N-methyltransferase (Homo sapiens) (UniProt P11086). The description is as above. The conditions noted are these: MTase-Glo luminescence, SAH detection, recombinant enzyme; measured here: PNMT max response; stronger effect = lower value.
Assay [9] deals with Cytochrome P450 2D6 (Homo sapiens) (UniProt P10635). Nature of the assay: Cytochrome P450 family 2 subfamily D member 6 (CYP2D6) small molecule antagonists: luciferase biochemical (cell-free) qHTS assay (AID 1645840; active = well fitted curve in the direction sought with a large enough effect in the repeat runs; an effect the other way counts as inactive or inconclusive; also: potency is read from the fitted curve at half-maximal effect; nearly all actives have a fitted effect of over 55% in size). The method in brief: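 P450-Glo CYP2D6 system: proluciferin substrate converted by enzyme to luciferin, read by luminescence proportional to activity. Enzyme-substrate mix with compound 10 min at room temperature, then NADPH regeneration 1 h before detection reagent.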

Assay [10] can be described thus: qHTS drug screen for cell cycle checkpoint inhibitors in PARPi-resistant BRCA-mutant ovarian cancer cell lines. (AID 1963452; calls by dose curve). The conditions noted are these: PEO1/OlaR viability, CellTiter-Glo luminescence, 96 h, stronger effect = lower value. The method in brief:
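PEO1, PEO4 and PEO1/OlaR ovarian cancer cells, 600 per well, exposed 96 h at 37C to a dilution series. Viability read by CellTiter-Glo luminescence, normalized to DMSO and empty wells; activity summarized as Z-AUC.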

Chain of Catechol O-methyltransferase (Homo sapiens) (P21964 whole entry, looked up): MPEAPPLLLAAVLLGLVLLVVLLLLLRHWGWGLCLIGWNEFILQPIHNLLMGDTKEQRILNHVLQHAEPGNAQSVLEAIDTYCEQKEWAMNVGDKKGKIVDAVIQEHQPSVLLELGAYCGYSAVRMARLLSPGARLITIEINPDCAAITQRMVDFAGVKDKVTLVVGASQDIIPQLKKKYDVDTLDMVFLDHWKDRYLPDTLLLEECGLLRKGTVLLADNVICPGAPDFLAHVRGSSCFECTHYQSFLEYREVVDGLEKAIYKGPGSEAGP
Chain of Phenylethanolamine N-methyltransferase (Homo sapiens) (P11086 whole entry, looked up): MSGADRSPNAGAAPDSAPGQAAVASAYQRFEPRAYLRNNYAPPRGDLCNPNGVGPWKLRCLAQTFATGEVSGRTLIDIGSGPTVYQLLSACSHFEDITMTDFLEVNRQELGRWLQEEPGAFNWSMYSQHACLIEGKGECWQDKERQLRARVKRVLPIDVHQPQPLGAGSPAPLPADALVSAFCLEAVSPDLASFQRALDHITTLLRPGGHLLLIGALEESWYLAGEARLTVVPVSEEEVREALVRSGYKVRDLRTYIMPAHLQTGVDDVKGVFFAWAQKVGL
Chain of Cytochrome P450 2C9 (Homo sapiens) (P11712 whole entry, looked up): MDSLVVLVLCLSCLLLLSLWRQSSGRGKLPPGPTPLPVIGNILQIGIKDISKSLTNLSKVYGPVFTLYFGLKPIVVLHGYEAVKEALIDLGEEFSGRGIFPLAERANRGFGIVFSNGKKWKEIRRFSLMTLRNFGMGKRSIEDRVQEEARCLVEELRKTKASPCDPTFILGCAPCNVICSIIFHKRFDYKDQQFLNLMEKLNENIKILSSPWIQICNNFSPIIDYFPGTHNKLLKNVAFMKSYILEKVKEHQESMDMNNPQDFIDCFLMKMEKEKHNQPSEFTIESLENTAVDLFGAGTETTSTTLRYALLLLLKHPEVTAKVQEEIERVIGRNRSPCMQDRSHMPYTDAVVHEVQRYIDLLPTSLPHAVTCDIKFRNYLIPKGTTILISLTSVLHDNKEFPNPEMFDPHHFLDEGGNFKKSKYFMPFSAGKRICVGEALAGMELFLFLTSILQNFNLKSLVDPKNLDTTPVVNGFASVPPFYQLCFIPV
Chain of Nicotinamide N-methyltransferase (Homo sapiens) (P40261 whole entry, looked up): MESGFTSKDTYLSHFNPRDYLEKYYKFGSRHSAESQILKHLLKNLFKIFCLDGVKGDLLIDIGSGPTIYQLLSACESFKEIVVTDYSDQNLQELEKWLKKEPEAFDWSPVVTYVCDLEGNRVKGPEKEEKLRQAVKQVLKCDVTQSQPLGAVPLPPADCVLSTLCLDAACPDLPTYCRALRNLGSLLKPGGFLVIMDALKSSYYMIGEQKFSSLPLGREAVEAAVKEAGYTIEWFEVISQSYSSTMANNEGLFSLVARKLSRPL
Chain of Cytochrome P450 2D6 (Homo sapiens) (P10635 whole entry, looked up): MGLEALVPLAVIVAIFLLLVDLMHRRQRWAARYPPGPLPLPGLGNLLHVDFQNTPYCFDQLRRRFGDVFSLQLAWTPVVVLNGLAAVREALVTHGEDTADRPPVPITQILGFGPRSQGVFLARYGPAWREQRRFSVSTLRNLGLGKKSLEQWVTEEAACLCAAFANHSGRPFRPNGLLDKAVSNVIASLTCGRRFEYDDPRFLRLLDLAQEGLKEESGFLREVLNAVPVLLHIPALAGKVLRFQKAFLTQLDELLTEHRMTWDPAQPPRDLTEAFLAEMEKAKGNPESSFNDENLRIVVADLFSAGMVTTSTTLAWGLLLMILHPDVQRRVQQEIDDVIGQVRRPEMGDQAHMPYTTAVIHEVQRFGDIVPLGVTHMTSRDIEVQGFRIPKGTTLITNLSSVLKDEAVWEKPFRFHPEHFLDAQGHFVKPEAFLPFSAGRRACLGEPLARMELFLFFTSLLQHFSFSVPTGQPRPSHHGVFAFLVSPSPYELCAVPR

As to `CC1OC2O[C@H]3[C@@H](OCC(O)[C@H]3O)OC(=O)C34CCC(C)(C)CC3C3=CCC5C6(C)CC(O)C(OC7OC(CO)C(O)C(O)C7O[C@@H]7OC[C@H](OC(=O)CC(C)(O)CC(=O)OC1C(OC1OCC(O)C(O)C1O)C2O)[C@@H](O)[C@H]7O)C(C)(CO)C6CCC5(C)C3(C)CC4` (stereo partly specified), the max response in the assay on NIH3T3 was -22% (inactive). Further, the Potency result in the assay on CAOV3 is “inactive”.

As to `Cc1nc(C)c2c(n1)N(Cc1ccc(-c3ccccc3-c3nn[nH]n3)cc1)C(=O)CC2`, the Potency result with CAOV3 and with SKOV3 was “inactive” in each case.

As to `CCC(=O)c1cc(-c2ccc(Cl)cc2)n(-c2ccc(S(N)(=O)=O)cc2)c1C`, the Potency result (in assay [1]; in the assay with CAOV3) was “inactive” throughout.

As for `CC1CCN(c2cc(NC(=O)c3ccccc3)ncn2)CC1`, the Potency was 16.4 µM (active) in assay [2] and 9.52 µM (active) in assay [3]. Also, the Potency result (in assay [1]; with CAOV3; in the assay on SKOV3) was “inactive” throughout.

For `CCNC(=O)[C@@H]1CCCN1C(=O)[C@H](CCCN=C(N)N)NC(=O)[C@H](CC(C)C)NC(=O)[C@@H](CC(C)C)NC(=O)[C@H](Cc1ccc(O)cc1)NC(=O)[C@H](CO)NC(=O)[C@H](Cc1c[nH]c2ccccc12)NC(=O)[C@H](Cc1cnc[nH]1)NC(=O)[C@@H]1CCC(=O)N1`, the Potency result with CAOV3 and with SKOV3 was “inactive” in each case.

Regarding `Nc1ccc(N)c([N+](=O)[O-])c1`, the Potency entry in the assay on CAOV3 and in the assay on SKOV3 was “inactive” in each case.

Consider `CC1(C)SC2C(NC(=O)[C@H](NC(=O)N3CCNC3=O)c3ccccc3)C(=O)N2C1C(=O)O` (stereo partly specified), for which, in the assay with CAOV3, the Potency result was “inactive”.

As to `CCCCc1nc(Cl)c(CO)n1Cc1ccc(-c2ccccc2-c2nnn[nH]2)cc1`, the Potency entry with CAOV3 and in the assay with SKOV3 was “inactive” each time.

For the molecule `CNCCN(C)Cc1cn[nH]c1-c1ccc(OC2CC(OCCC3CCOCC3)C2)cc1` (stereo unspecified), in assay [4], the Potency result was “inactive”. Also, the activity is 0.741% in assay [5], -3.1% in assay [7] and -1.61% in [8]. The activity change, negative = inhibition in [6] amounted to 7.78%. The max response in the assay on NIH3T3 was -20% (inactive).

With `CCCCOc1ccc(-c2cncc(C(=O)NCc3cccnc3N3CCOCC3)c2)cc1Cl`, the Potency in [9] was 12 µM (active); in [3], 3.01 µM (active). Further, the Potency result in the assay with CAOV3 and in the assay on SKOV3 was “inactive” each time.

With `CN([C@H]1c2cc(OCCCC(F)(F)F)ccc2OC(C)(C)[C@@H]1O)S(C)(=O)=O`, the Potency entry in the assay with CAOV3 was “inactive”.

As for `CC(=O)N1CCN([C@H]2CCN(C(=O)N(C)[C@H](C)c3cc(C(F)(F)F)cc(C(F)(F)F)c3)[C@@H](c3ccc(F)cc3C)C2)CC1`, the Potency entry (in [1]; with CAOV3; with SKOV3) was “inactive” each time.

With `C[N+]1(C)[C@@H]2CC[C@H]1CC(OC(=O)C(O)c1ccccc1)C2` (stereo partly specified), the Potency entry in the assay with CAOV3 and in the assay on SKOV3 was “inactive” throughout.

With `COc1ccc(C(=O)N(CCC(C)C)Cc2nc(C)c(C)n2Cc2ccccc2C)c(OC)c1`, the Potency result (in assay [1]; with CAOV3; in the assay with SKOV3) was “inactive” throughout. In assay [3], the Potency was 21.3 µM (active). Further, the activity in assay [5] is -8.43%; in assay [7], -68.8%; in assay [8], -7.99%. Besides, the activity change, negative = inhibition in assay [6] is -6.57%.

On to `CN(C)C(=O)c1cc2cnc(Nc3ccc(N4CCNCC4)cn3)nc2n1C1CCCC1`, for which the Potency result (in assay [2]; in assay [4]; with CAOV3; in the assay with SKOV3) was “inactive” each time. Moreover, the Z-AUC is 0.0269 (inactive) in [10], 0.759 in assay [10] (measured here: PEO1 parental Z-AUC) and 0.126 in assay [10] (measured here: PEO4 Z-AUC).

With `CN(C)CCCNc1nc(CN2CCN(C(c3ccc(Cl)cc3)c3ccc(Cl)cc3)CC2)nc2ccccc12`, in assay [3], the Potency entry is “inactive”. The activity in [5] is 2.87%; in assay [7], -46.9%; in assay [8], -0.0137%. For the same molecule, the activity change, negative = inhibition in assay [6] was found to be 0%.

On to `O=C(Nc1cccc(C(F)(F)F)c1)c1ccccc1NCc1ccncc1`, for which the Potency result (in [1]; with CAOV3) was “inactive” in each case.
